Data reported in PubChem BioAssay AID2016 (NMMLSC, 2009).
About 1,700 (0.52%) of roughly 330,000 compounds were called active. The entries come from a sample that favours actives as a whole. Values without a mark were called inactive.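 Rule for the calls: active = GFP response versus DMSO above a set limit, roughly screen mean plus 3 SD (cut at about 180% in these data); inconclusive = fewer than 70 cells counted for a yeast strain; inactive = the rest.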

test: TOR pathway GLN3 branch reporter MEP2-GFP changes – S. cerevisiae, multiplex flow cytometry, MLPCN library, primary screen (AID 2016);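 note: median GFP fluorescence of the barcode-gated MEP2-GFP cells per well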; details: S. cerevisiae MEP2-GFP strain, 3 h, at 10 µM, active compounds read high, 100% = DMSO control level

| Compound | GFP response vs DMSO |
| --- | --- |
| Cc1cccc2sc(N(CCCN(C)C)C(=O)CCS(=O)(=O)c3ccccc3)nc12 | 93.5% |
| C[n+]1ccc(/C=C/c2c[nH]c3ccccc23)cc1 | 403% (active) |
| COCC1CCN(C(=O)c2ccc3oc(Cc4ccccc4)nc3c2)C1 (stereo not drawn) | 101% |
| O=C(CCC(=O)N1CCN(S(=O)(=O)c2ccccc2)CC1)NC1CCCc2ccccc21 (stereo not drawn) | 108% |
| CCC(CO)Oc1cc(NC(=O)c2ccc(Cl)cc2)c2ncn(C(C)C)c2c1 (stereo not drawn) | 102% |
| Cc1cccc(Nc2nc3c(S(=O)(=O)c4ccccc4)nnn3c3ccccc23)c1C | 1130% [may fluoresce green] (active) |
| COc1ccc(/C=C/CN2CCN(Cc3ccc(C)cc3)C(CCO)C2)cc1 (stereo not drawn) | 104% |
| COCCN1C2=C(COC(C)(C)C2)C(=S)NC1c1ccccc1 (stereo not drawn) | 234% (active) |
| O=C(NC1CCCC1)C(=O)c1c[nH]c2ccccc12 | 90.7% |
| O=C(Nc1nccs1)c1cc(S(=O)(=O)N2CCOCC2)c(Cl)cc1Cl | 97.8% |
| CCOc1cc(N2CCOCC2)c(OCC)cc1NC(=O)COc1cccc(Cl)c1 | 107% |
| CCN1CCN(C(=O)N[C@@H](C(=O)N[C@@H]2C(=O)N3C(C(=O)O)=C(CSc4nnnn4C)CS[C@H]23)c2ccc(O)cc2)C(=O)C1=O | 94.9% |
| OCc1nc(CO)n(Cc2ccccc2)n1 | 276% [may fluoresce violet] (active) |
| CC(C)(C)NC(=O)C(c1ccc(Cl)cc1)N(CCO)C(=O)c1snc(C(N)=O)c1N (stereo not drawn) | 97.4% |
| CCOC(=O)C(CC)Sc1ncnc2c1nnn2-c1ccc(F)cc1 (stereo not drawn) | 191% (active) |
| CCN(CCn1cccn1)C(=O)CC1C(=O)NCCN1Cc1cccc(OC)c1OC (stereo not drawn) | 100% |
| CCOC(=O)C(C)n1cnc2c(nnn2-c2ccc(F)cc2)c1=O (stereo not drawn) | 98.2% |
| CNC(=O)Nc1cc(C(C)(C)C)no1 | 107% |
| CCOc1ccc2nc(N(CCN(C)C)C(=O)c3ccc4ccccc4c3)sc2c1 | 233% [may fluoresce violet] (active) |
| COc1ccc(S(=O)(=O)NC(C)C(=O)NCc2ccncc2)cc1Cl (stereo not drawn) | 102% |
| CC(NC(=O)c1cccc2ccccc12)c1ccc2c(c1)CCCC2 (stereo not drawn) | 148% |
| CC(=O)Nc1ccc(NC(=O)CC2CCCC2)cc1 | 779% [may fluoresce violet] (active) |
| Cc1c(NC(=O)c2c([N+](=O)[O-])cnn2C)c(=O)n(-c2ccccc2)n1C | 284% [may fluoresce violet] (active) |
| O=C(COc1ccc(-n2cnnn2)cc1)Nc1ccccc1Cl | 240% [may fluoresce violet] (active) |

| Compound | GFP response vs DMSO |
| --- | --- |
| COc1ccc(C(=O)Nc2cccc(S(C)(=O)=O)c2)cc1 | 112% |
| CC(=O)NC(CC(=O)Nc1ccc(S(=O)(=O)N2CCOCC2)cc1)c1ccccc1 (stereo not drawn) | 95.3% |
| COc1ccc(-n2nc(C(=O)NCC(=O)N3CCCCCC3)c3ccccc3c2=O)cc1Cl | 107% |
| COc1cc(Cl)c(C)cc1NC(=O)CSc1nnc(CN2CCCC2)o1 | 105% |
| COc1ccc(-c2sc3ccc(OC)cc3c2C#Cc2ccccn2)cc1 | 87.4% |
| COc1ccc(NS(=O)(=O)c2cc(C(=O)Nc3ccccc3C(=O)O)ccc2C)cc1 | 95.4% |
| O=C(c1cccs1)N(Cc1cc2ccccc2[nH]c1=O)CC1CCCO1 (stereo not drawn) | 103% |
| COc1ccccc1NC(=O)C[n+]1ccccc1 | 108% |
| Brc1ccc2c(c1)[C@H]1OCC[C@H]1[C@@H](c1cccs1)N2 | 102% |
| COc1ccccc1CNC(=O)COn1nnc2ccc(S(=O)(=O)N3CCOCC3)cc21 | 123% |
| CCOc1cc2[nH]c(=O)n(CCC(=O)NCc3ccc(OC)cc3)c(=O)c2cc1OCC | 223% [may fluoresce violet] (active) |
| CC1CCN(C(=O)/C(=C\c2ccccc2)NC(=O)c2ccccc2)CC1 | 106% |
| Cn1c(COc2ccc(Cl)cc2)nc2ccccc2c1=O | 102% |
| O=C(Nc1ccc(S(=O)(=O)NCC2CCCO2)cc1)c1ccc(F)cc1 (stereo not drawn) | 101% |
| O=C(Nc1ccc(N2CCOCC2)c(Cl)c1)c1ccc(S(=O)(=O)N2CCOCC2)cc1 | 95.7% |
| COc1ccccc1CN1CCN(Cc2cc(OC)c(OC)cc2OC)CC1 | 114% |
| CC(Oc1cc2oc(=O)c3c(c2cc1Cl)CCCC3)C(=O)NCc1ccncc1 (stereo not drawn) | 185% [may fluoresce violet] (active) |
| CCN1/C(=C/c2ccc3ccc(C)cc3[n+]2CC)Sc2ccccc21 | 351% [may fluoresce green] (active) |
| O=C(C(Cc1ccccc1)n1cccc1)N1CCN(C2CCCCC2)CC1 (stereo not drawn) | 96.8% |
| CCN1/C(=C\c2ccc3ccccc3[n+]2CC)Sc2cc(C)ccc21 | 1150% [may fluoresce green] (active) |
| Cc1cc(C)cc(NC(=O)COc2coc(CN3CCN(c4ccccc4)CC3)cc2=O)c1 | 105% |
| O=C(N/N=C/c1cccc([N+](=O)[O-])c1)C1CC(=O)N(c2ccc(Br)cc2)C1 (stereo not drawn) | 100% |
| NCCCCCC(=O)N/N=C/c1ccc2nccnc2c1 | 673% [may fluoresce violet] (active) |
| O=C(CCN1C(=O)[C@@H]2Cc3ccccc3CN2C1=O)NCCc1ccccc1 | 106% |

| Compound | GFP response vs DMSO |
| --- | --- |
| CCOc1ccc(C(C(=O)NC2CCCC2)N(C(=O)c2snc(C(N)=O)c2N)C2CCCC2)cc1 (stereo not drawn) | 113% |
| NC(=O)C1CCN(C(=O)/C(=C/c2ccco2)NC(=O)c2ccccc2)CC1 | 215% [may fluoresce violet] (active) |
| N#Cc1cccc(NC(=O)COC(=O)c2ccccc2C(=O)c2ccc(Cl)c([N+](=O)[O-])c2)c1 | 112% |
| Cc1ccc(S(=O)(=O)Oc2ccc(/C=N/NC(=O)c3c(Cl)cnn3C)cc2)cc1 | 98.8% |
| CCc1ccccc1NC(=O)CSc1nnc(CCNC(=O)OC(C)(C)C)o1 | 114% |
| FC(F)(F)Oc1ccc(-c2cn3cccnc3n2)cc1 | 471% [may fluoresce violet] (active) |
| O=C(Cc1cccs1)N(CC1CCCO1)C1(C(=O)NC2CCCCC2)CCCCC1 (stereo not drawn) | 88.4% |
| CC(C)Cn1cnc2c1c(=O)n(CC(=O)NN)c(=O)n2Cc1ccccc1 | 97.4% |
| COc1cccc(-c2nc(CS(=O)(=O)CC(=O)NCCc3ccc(OC)c(OC)c3)c(C)o2)c1 | 98.7% |
| C=CCC1=C/C(=C\c2c(N)n3nc(CC(=O)N4CCOCC4)sc3nc2=O)C=C(OC)C1=O | 102% |
| O=C(O)c1cccc2c1C(=O)N(C1CCCC1)C2 | 97.4% |
| Cc1oc(-c2ccccc2F)nc1CS(=O)CC(=O)NCCN1CCCCC1C (stereo not drawn) | 103% |
| O=C(NCc1ccccc1Cl)C1CCN(S(=O)(=O)N2CCOCC2)CC1 | 93.8% |
| O=C(CSc1nnnn1-c1ccc(O)cc1)c1ccc(F)cc1 | 106% |
| CCOCCOC(=O)C1=C(C)NC(=O)NC1c1ccc2c(c1)OCO2 (stereo not drawn) | 111% |
| CC1CCC(NS(=O)(=O)c2ccc3c(c2)n(C)c(=O)c(=O)n3C)CC1 (stereo not drawn) | 102% |
| COc1ccc(CNC(=O)C2CCN(C(=O)c3ccccc3)CC2)cc1 | 96.9% |
| NC1=NC(c2ccc([N+](=O)[O-])cc2)N(c2ccc(F)cc2)C(N)=N1 (stereo not drawn) | 107% |
| O=C(CSc1ncnc2sccc12)N1CCN(C(=O)c2cccs2)CC1 | 105% |
| Cn1c2ccccc2c2c(C(=O)N3CCN(c4ccc(F)cc4)CC3)cn(C3CCCC3)c(=O)c21 | 116% |
| COc1ccc(/C=C(\C#N)c2c[nH]c3ccccc23)cc1 | 98.7% |
| Cc1nccn1CC(=O)N/N=C/c1ccc(O)c(O)c1 | 105% |
| CCN(CC)c1ccc([N+](=O)[O-])cc1C(=O)O | 109% |
| CC(CN1CCOCC1)OC(=O)c1ccc(C(C)(C)C)cc1 (stereo not drawn) | 110% |

| Compound | GFP response vs DMSO |
| --- | --- |
| O=C(c1cc(S(=O)(=O)N2CCOCC2)ccc1Cl)N1CCOCC1 | 103% |
| Cn1c(=O)n(C)c(=O)n(CC(=O)N2CCCCC2)c1=O | 95.9% |
| COc1ccc2sc(-c3ccc(N(C)C)cc3)c(C#CCO)c2c1 | 180% [may fluoresce violet] (active) |
| O=C(Nc1ccc(F)cc1)C1CCCN(S(=O)(=O)c2ccc(-n3cnnn3)cc2)C1 (stereo not drawn) | 106% |
| CC(=O)OC(C(=O)NCCc1ccccc1)c1cccnc1 (stereo not drawn) | 234% [may fluoresce violet] (active) |
| Cc1cc(C)c(OCCN2CC(C)OC(C)C2)c(Br)c1 (stereo not drawn) | 101% |
| COc1ccc(CCNC(=S)N2CCN(S(=O)(=O)c3ccc(F)cc3)CC2)cc1 | 103% |
| COc1ccccc1P(=O)(c1ccccc1)c1ccccc1NC(C)=O (stereo not drawn) | 83.1% |
| Cc1c(NC(=O)Nc2cccc([N+](=O)[O-])c2)c(=O)n(-c2ccccc2)n1C | 103% |
| COc1cc(COCC(O)CN2CCN(Cc3ccc4c(c3)OCO4)CC2)cc(OC)c1OC (stereo not drawn) | 100% |
| C=CC[C@@H](Cc1ccc(F)cc1)C(=O)OC[C@H]1CCCN1C(=O)[C@H](CC=C)CC(=O)N(CCO)Cc1ccccc1 | 103% |
| Cc1ccc(-n2cc3ccc([N+](=O)[O-])cc3n2)cc1 | 98.2% |
| Cc1cc(C)c(C(N)=O)c(Cl)n1 | 104% |
| Cc1cccc(NC(=O)N2CCCCCC2)c1C | 98.3% |
| Cc1ccc(C(=O)N/C(=C\c2ccco2)C(=O)N2CCSCC2)cc1C | 109% |
| Cc1nc2c(ncn2-c2ccccc2)c(=O)n1NC(=O)CN1CCCC1 | 194% [may fluoresce violet] (active) |
| C[C@H]1CCC(=O)N([C@H](CSc2ccccc2)Cc2ccccc2)CC1 | 93.7% |
| O=C(Nc1ccccc1Cl)N1CCN(c2ccc3nncn3n2)CC1 | 97.1% |
| COc1ccc(CCNC(=O)c2ccccc2-c2ccccc2C(=O)O)cc1OC | 93% |
| O=C(CC1CCCCC1)NCc1ccc(F)cc1 | 92.1% |
| O=S(=O)(Nc1ccccc1)c1ccc(NS(=O)(=O)c2cccs2)cc1 | 94.2% |
